Measurements as given in PubChem BioAssay (Tox21).
Inconclusive results are not listed. Calls of active or inactive are those of the source. Unless noted, calls come from the whole dose curve; as a rule, active = well fitted curve in the direction sought with a large enough effect in the repeat runs; inconclusive = weak or mixed curves; inactive = no such curve, though single readings can be large; an effect the other way counts as inactive or inconclusive.

What was measured:
[1] = qHTS assay for small molecule agonists of the p53 signaling pathway (AID 651631; calls by dose curve; note: nearly all actives have a fitted effect of over 15% in size)
Procedure, shortened: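 Stably transfected HCT-116 cells (beta-lactamase behind p53 response elements) get compounds after a 5 h settling period; 16 h later at 37 °C, FRET substrate is loaded and fluorescence read after 2 h.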

[2] = qHTS assay for small molecules that induce genotoxicity in human embryonic kidney cells expressing luciferase-tagged ATAD5 (AID 651632); note: nearly all actives have a fitted effect of over 15% in size
Procedure, shortened: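 HEK293T cells carrying luciferase-tagged ATAD5 were given compound or DMSO vehicle and incubated 16 hr at 37C, 5% CO2. Luciferase activity was read after 30 min at room temperature with Amplite; a rise signals genotoxic stress.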

[3] = qHTS assay for small molecule agonists of the p53 signaling pathway - cell viability (AID 651633; calls by dose curve;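 note: p53RE-bla HCT reporter cells with a stable beta-lactamase p53 reporter; nearly all actives have a fitted effect of over 30% in size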)
Procedure, shortened: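 Viability counter-read: CellTiter-Glo luminescence (30 min, room temperature) in the same p53RE-bla plates. These plates had been exposed to compounds for 16 h at 37 C.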

[4] = qHTS assay for small molecules that induce genotoxicity in human embryonic kidney cells expressing luciferase-tagged ATAD5 - cell viability (AID 651634; calls by dose curve; note: nearly all actives have a fitted effect of over 25% in size)
Procedure, shortened: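 HEK293T cells carrying luciferase-tagged ATAD5, 2,000 cells/well, exposed to compound for 15.5 hr at 37C. Viability read as live-cell protease activity by CellTiter-Fluor fluorescence after 30 min at 37C.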

[5] = qHTS assay for small molecule disruptors of the mitochondrial membrane potential - cell viability (AID 720634; calls by dose curve;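 note: human HepG2 liver cancer cells; nearly all actives have a fitted effect of over 20% in size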)
Procedure, shortened: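 HepG2 cells, 2,000 per well, attached overnight, then treated 1 hr at 37 C, 5% CO2. Viability read as ATP by CellTiter-Glo luminescence after 30 min at room temperature. Read in the same wells as the m-MPI membrane-potential dye assay.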

[6] = qHTS assay to test for compound auto fluorescence at 590 nm (red) in HepG2 cells (AID 720674)
Procedure, shortened: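 1 hr compound incubation on HepG2 cells, 37 C, 5% CO2; plate read ex 540 nm / em 590 nm; intensities reported as Rose Bengal sodium equivalents.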

[7] = qHTS assay to test for compound auto fluorescence at 535 nm (green) in HepG2 cells (AID 720675)
[8] = qHTS assay to test for compound auto fluorescence at 590 nm (red) in HEK293 cells (AID 720679)
Procedure, shortened: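 HEK293 cells (2,000/well, medium with 10% dialyzed FBS) attached for 4-5 hr at 37C, received 23 nL compound and were incubated overnight at 37C, 5% CO2. Red fluorescence was then read at 540/590nm Ex/Em, referenced to Rose Bengal sodium.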

[9] = qHTS assay to test for compound auto fluorescence at 535 nm (green) in HEK293 cells (AID 720680)
[10] = qHTS assay to test for compound auto fluorescence at 460 nm (blue) in HEK293 cell free culture (AID 720681)
Procedure, shortened: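 Blue fluorescence (Ex 405/Em 460 nm, triamterene-equivalent) was read immediately after pin transfer of compound or DMSO into medium (DMEM, 10% FBS) without cells.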

[11] = qHTS assay to test for compound auto fluorescence at 535 nm (green) in HEK293 cell free culture (AID 720682)
Procedure, shortened: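 Using fluorescein as calibrant, autofluorescence was quantified at 485/535 nm in cell-free DMEM containing 10% FBS after pintool addition of compound or vehicle.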

[12] = qHTS assay to test for compound auto fluorescence at 590 nm (red) in HEK293 cell free culture (AID 720683)
Procedure, shortened: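 Red-channel autofluorescence of compounds in culture medium (DMEM, 10% FBS), no cells, measured at 540/590 nm. Rose Bengal sodium is the reference fluorophore for equivalence.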

[13] = qHTS assay to test for compound auto fluorescence at 590 nm (red) in HepG2 cell free culture (AID 720684)
Procedure, shortened: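 Steps: dispense MEM/10% FBS medium, no cells; pin compound or DMSO vehicle; read red channel, Ex/Em 540/590 nm. Output given as Rose Bengal sodium equivalents.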

[14] = qHTS assay to test for compound auto fluorescence at 460 nm (blue) in HepG2 cell free culture (AID 720685)
Procedure, shortened: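 Compound (23 nL) or DMSO pinned into cell-free MEM with 10% FBS; blue fluorescence read at 405/460 nm excitation/emission, expressed as auto-fluorescence equivalency to triamterene.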

[15] = qHTS assay to test for compound auto fluorescence at 535 nm (green) in HepG2 cell free culture (AID 720686)
[16] = qHTS assay to test for compound auto fluorescence at 460 nm (blue) in HepG2 cells (AID 720687)
Procedure, shortened: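 Blue-channel autofluorescence (Ex/Em 405/460 nm, triamterene-equivalent) was measured after 1 hr compound exposure at 37 C, 5% CO2. Cells were HepG2, plated overnight at 37 C in MEM plus 10% FBS.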

[17] = qHTS assay for small molecule disruptors of the mitochondrial membrane potential (AID 720635); note: potency is the fitted concentration of half-maximal effect
Procedure, shortened: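 Mitochondrial membrane potential tracked with Mito-MPS dye, red aggregates (ex 540/em 590 nm) against green monomers (ex 490/em 535 nm). Compound treatment 1 hr at 37C, dye 30 min in HepG2.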

[18] = target: Glucocorticoid receptor (Homo sapiens) (UniProt P04150); test: qHTS assay to identify small molecule agonists of the glucocorticoid receptor (GR) signaling pathway (AID 720691; active = well fitted activation curve with a large enough effect in the signal ratio in the repeat runs, not every such curve was filed as active; the % refers to the signal ratio); conditions: GR-bla HeLa, beta-lactamase reporter ratio, 18 h; activation: at 62.4 µM (top of the series)
Sequence of Glucocorticoid receptor (Homo sapiens) (P04150 whole entry, looked up): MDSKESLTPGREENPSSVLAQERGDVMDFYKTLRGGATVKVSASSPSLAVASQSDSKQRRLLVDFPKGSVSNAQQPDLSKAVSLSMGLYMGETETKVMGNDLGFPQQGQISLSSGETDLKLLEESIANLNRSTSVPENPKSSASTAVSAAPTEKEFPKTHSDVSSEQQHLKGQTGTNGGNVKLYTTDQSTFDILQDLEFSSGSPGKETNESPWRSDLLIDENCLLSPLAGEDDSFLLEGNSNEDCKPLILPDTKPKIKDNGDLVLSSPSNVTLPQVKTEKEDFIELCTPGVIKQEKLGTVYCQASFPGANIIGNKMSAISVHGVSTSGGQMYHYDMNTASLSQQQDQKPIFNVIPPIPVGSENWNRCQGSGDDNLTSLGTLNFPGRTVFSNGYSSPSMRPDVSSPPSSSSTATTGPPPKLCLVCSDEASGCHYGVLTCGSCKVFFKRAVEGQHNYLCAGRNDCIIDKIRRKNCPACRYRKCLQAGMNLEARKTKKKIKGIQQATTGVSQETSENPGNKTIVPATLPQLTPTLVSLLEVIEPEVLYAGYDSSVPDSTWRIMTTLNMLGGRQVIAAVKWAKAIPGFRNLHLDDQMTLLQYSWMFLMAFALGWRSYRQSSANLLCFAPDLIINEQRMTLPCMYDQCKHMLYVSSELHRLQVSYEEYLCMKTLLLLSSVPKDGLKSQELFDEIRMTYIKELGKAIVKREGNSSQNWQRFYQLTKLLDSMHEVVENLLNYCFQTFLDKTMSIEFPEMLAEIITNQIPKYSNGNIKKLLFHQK
Procedure, shortened: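 GR-bla HeLa cells carrying a GRE-driven beta-lactamase reporter, exposed to compounds for 18 h at 37 C. Reporter activation read as fluorescence after 2 h with LiveBLAzer B/G FRET substrate at room temperature.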

[19] = target: Glucocorticoid receptor (Homo sapiens) (UniProt P04150); test: qHTS assay to identify small molecule antagonists of the glucocorticoid receptor (GR) signaling pathway (AID 720692; active = well fitted inhibition curve with a large enough effect in the signal ratio in the repeat runs, not every such curve was filed as active; the % refers to the signal ratio)
Procedure, shortened: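 GR-bla HeLa cells carrying a GRE-driven beta-lactamase reporter received compound after 4 h plating, then dexamethasone (5 nM final). After 18 h at 37C, the FRET substrate was loaded for 2 h at room temperature and fluorescence read.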

[20] = qHTS assay to test for compound auto fluorescence at 460 nm (blue) in HEK293 cells (AID 720678)
Procedure, shortened: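 HEK293 cells (2,000 per well, medium with 10% dialyzed FBS) attached for 4-5 hr at 37C, then received compound and stood overnight at 37C, 5% CO2. Blue fluorescence was read at Ex/Em 405/460 nm and expressed relative to triamterene.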

Measured: Potency

C[C@H]1C[C@@H]2[C@H]([C@@H](O)C[C@@]3(C)[C@H]2CC[C@]3(O)C(=O)CO)[C@@]2(C)C=CC(=O)C=C12
not listed: [17] | [18] | [19] | [20]
inactive: all other assays above

CC(C)(N)CO
not listed: [20]
inactive: all other assays above

CCc1cccc(C)c1N
not listed: [19] | [20]
inactive: all other assays above

C=CCNC(N)=S
not listed: [17] | [18] | [19]
inactive: all other assays above

O=P(OC(CCl)CCl)(OC(CCl)CCl)OC(CCl)CCl
active: [17] 61.1 µM
not listed: [18] | [19] | [20]
inactive: all other assays above

C=CCOC(=O)c1ccccc1C(=O)OCC=C
not listed: [17] | [18] | [19]
inactive: all other assays above

COc1cc(Cc2cnc(N)nc2N)cc(OC)c1OC
not listed: [4] | [18] | [19]
inactive: all other assays above

CN(C)CCOCCN(C)C
not listed: [17] | [19]
inactive: all other assays above

CC(=O)OCC(=O)[C@@]12N=C(C)O[C@@H]1C[C@H]1[C@@H]3CCC4=CC(=O)C=C[C@]4(C)[C@H]3[C@@H](O)C[C@@]12C
not listed: [2] | [17] | [18] | [19]
inactive: all other assays above

CCCCCCCCCCCCc1ccccc1
not listed: [2] | [18] | [19]
inactive: all other assays above

O=C(O)c1cc(O)c(O)c(O)c1
not listed: [4] | [18] | [19]
inactive: all other assays above

CC(C)(C)[C@@H](O)[C@@H](Cc1ccc(Cl)cc1)n1cncn1
not listed: [17]
inactive: all other assays above
